Screening results from PubChem.
G9a inh: G9a (human) methyltransferase inhibition. Q96KQ7. G9a H3K9 monomethylation, AlphaScreen, 2 h. Potency, µM (doses to about 102 µM), for inactives: at the top dose activity, negative = inhibition, hits mostly inhibitors. actives 8.8% (n = 350,000). AID 504332; note: % is set by controls: 0 for no effect and ±100 for the full control effect; nearly all actives have a fitted effect of over 75% in size
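Compounds were preincubated with 20 nM G9a for 15 min, after which biotinylated H3K9 peptide (500 nM) and SAM (20 uM) started a 2 h room-temperature reaction. Monomethylated product was quantified by antibody-based AlphaScreen chemiluminescence.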
JMJD2A Tudor: JMJD2A Tudor domain (human) inhibition; O75164; AlphaScreen JMJD2A-Tudor / H3K4me3 peptide binding; Potency, µM (series often up to 114 µM), for the others: top-dose activity change, negative = inhibition, most hits filed as inhibitors; actives 4.4% (n = 390,000); AID 504339; note: % is set by controls: 0 for no effect and ±100 for the full control effect; nearly all actives have a fitted effect of over 50% in size
Target sequence (O75164 whole entry, looked up, the tested form may be a part): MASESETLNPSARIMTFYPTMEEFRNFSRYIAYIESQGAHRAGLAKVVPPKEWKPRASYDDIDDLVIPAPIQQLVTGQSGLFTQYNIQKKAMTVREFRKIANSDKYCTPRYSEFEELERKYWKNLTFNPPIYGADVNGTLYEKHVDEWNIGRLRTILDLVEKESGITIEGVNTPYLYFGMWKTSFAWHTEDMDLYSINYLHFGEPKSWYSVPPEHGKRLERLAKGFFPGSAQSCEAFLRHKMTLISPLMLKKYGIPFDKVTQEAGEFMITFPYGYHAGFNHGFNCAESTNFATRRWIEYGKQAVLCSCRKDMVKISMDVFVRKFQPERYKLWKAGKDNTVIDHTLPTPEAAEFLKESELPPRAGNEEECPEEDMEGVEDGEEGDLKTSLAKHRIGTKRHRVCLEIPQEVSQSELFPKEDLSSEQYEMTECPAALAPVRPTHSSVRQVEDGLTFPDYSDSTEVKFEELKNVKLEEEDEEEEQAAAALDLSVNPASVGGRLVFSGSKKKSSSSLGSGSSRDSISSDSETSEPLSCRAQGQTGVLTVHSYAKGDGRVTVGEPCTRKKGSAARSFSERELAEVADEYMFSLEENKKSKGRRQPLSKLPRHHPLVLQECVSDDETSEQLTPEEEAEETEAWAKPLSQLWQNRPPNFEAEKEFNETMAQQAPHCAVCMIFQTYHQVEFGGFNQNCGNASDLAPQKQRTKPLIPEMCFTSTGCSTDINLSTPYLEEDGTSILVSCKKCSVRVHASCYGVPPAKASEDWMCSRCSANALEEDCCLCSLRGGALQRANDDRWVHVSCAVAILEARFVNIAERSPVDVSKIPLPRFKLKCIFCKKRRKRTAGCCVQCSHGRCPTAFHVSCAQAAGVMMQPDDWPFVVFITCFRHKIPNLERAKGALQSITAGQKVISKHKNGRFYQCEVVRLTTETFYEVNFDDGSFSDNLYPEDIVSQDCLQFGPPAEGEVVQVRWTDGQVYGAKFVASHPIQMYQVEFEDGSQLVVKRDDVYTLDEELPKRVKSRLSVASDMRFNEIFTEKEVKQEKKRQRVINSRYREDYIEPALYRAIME
BAZ2B block: blocks human BAZ2B | Q9UIF8 | Potency, µM (titrated, usually from 114 µM), for inactives: at the highest dose activity change, negative = inhibition, actives largely listed as inhibitors | AlphaScreen BAZ2B-H3K14Ac peptide displacement | actives 4.4% (n = 360,000) | AID 504333; note: % is set by controls: 0 for no effect and ±100 for the full control effect; nearly all actives have a fitted effect of over 60% in size
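AlphaScreen luminescence quantifies BAZ2B engagement of H3K14Ac peptide; the protein and biotinylated peptide are both at 50 nM final, buffer PBS pH 7.4 with 0.01% Tween-20, all steps at room temperature.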
L3MBTL1 block: inhibitors of human L3MBTL1; AlphaScreen L3MBTL1–H3K9me1 peptide binding; Potency, µM (series often up to 57.1 µM), for the others: at the highest dose activity, negative = inhibition, most hits filed as inhibitors; actives 0.66% (n = 230,000); AID 485360; note: % is set by controls: 0 for no effect and ±100 for the full control effect; nearly all actives have a fitted effect of over 60% in size
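First, the protein-peptide complex forms for 30 min at room temperature (L3MBTL1 50 nM, biotinylated H3K9me1 peptide 75 nM). Next, compounds are pin-transferred and incubated 30 min. Finally, AlphaScreen beads are added and read after 30 min.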
HP1b binding inh: inhibitors of HP1-beta chromodomain binding to methylated histone tails. P83916. AlphaScreen HP1-beta / biotin-H3K9me3 peptide binding. Potency, µM (doses to about 114 µM), inactives show at the highest dose activity change, negative = inhibition, hits mostly inhibitors. actives 0.56% (n = 390,000). AID 540317; note: nearly all actives have a fitted effect of over 70% in size
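AlphaScreen: HP1-beta (50 nM) preformed 30 min with biotin-H3(1-18)K9me3 peptide (50 nM) in PBS pH 7.4, 0.01% Tween-20. Compound added for 30 min at RT, then streptavidin donor/nickel chelate acceptor beads (10 ug/mL) for 30 min.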
* = called active by the depositor; ? = inconclusive; / = not tested or not shown; [ ] = another dose, or the depositor's remark. The list is not random: actives were taken first. Their share in the collection is about 11%. Calls come from the whole dose curve; as a rule, active = well fitted inhibition curve with a large enough effect; inconclusive = small, poorly fitted or top-dose-only effect; inactive = no such curve, though single readings can be large or run the other way. Potency is the fitted concentration of half-maximal effect.

SMILES	G9a inh	JMJD2A Tudor	BAZ2B block	L3MBTL1 block	HP1b binding inh
CC(CNC(=O)C1CCCCC1)NC(=O)C1CCCCC1 (centres undefined)	-35%[59 µM]	-4%	16%	17%	25%
CCOC(=O)Cn1c(=O)n(C2CCCCC2)c2nc(-c3ccc(C(C)C)cc3)nc(C(N)=O)c21	-2%[59 µM]	-17%	1%	/	16%[57 µM]
COc1ccc(CSCCc2n[nH]c(=S)n2-c2ccccc2)cc1	?	50µM*	?	?	-3%
COc1ccc(Cl)cc1-c1n[nH]c(=S)n1Cc1ccccc1	3.2µM*	-32%	-7%	5%	37%
CC(C)C[C@@H](CNCC(=O)[C@H](CC(C)C)NC(=O)c1[nH]cnc1C(=O)N[C@@H](C)CN)NC(=O)c1nc[nH]c1C(=O)N[C@@H](C)C(=O)O	/	-3%	/	/	29%
COc1ccc(S(=O)(=O)N2CCN(c3ccc(F)cc3)CC2)cc1OC	-1%	2%	?	-1%	28%
CS(=O)(=O)Nc1cccc(-c2ccc3ncnc(N4CCNCC4)c3c2)c1	9%[0.501 µM]	/	/	/	/
COc1cc(-c2nc(-c3ccccc3)c(-c3cc([N+](=O)[O-])ccc3C)[nH]2)cc(OC)c1OC	10µM*	?	?	-30%	-30%
COC(=O)c1ccc(/C=C2\SC(=S)N(CCCC(=O)N3CCOCC3)C2=O)cc1	/	-9%	/	/	28%
C=CCNC(=O)CSc1nnc(-c2cccs2)o1	1%	-11%	-23%	4%	16%
O=C1CCCc2cc(S(=O)(=O)NCC3CCC(C(=O)Nc4ccc(Cl)cc4)CC3)ccc2N1 (centres undefined)	-16%[59 µM]	-7%	-1%	/	23%
COc1ccc(-c2nc(-c3cccs3)c(-c3cccs3)[nH]2)cc1OC	-7%[12.7 µM]	-9%	-5%	/	-32%
O=C(CSc1nnnn1Cc1ccccc1)NC1CCCCC1	50µM*	-1%	-13%	0%	38%
COc1cccc(NC(=O)N2CCC(n3c(C)nc4cccnc43)CC2)c1	22%[59 µM]	-1%	-7%	/	12%
COc1ccccc1C(=O)OCc1cc(=O)n2c(C)csc2n1	8%[59 µM]	-11%	-2%	/	-5%
Cc1cc(=O)[nH]c2nnc(SCc3c(F)cccc3Cl)n12	5%[59 µM]	-9%	0%	/	37%
CCOC(=O)c1ccc(C(=S)N2CCCC2)cc1	10µM*	-15%	-5%	/	?
Cc1cc(C)n(-c2ccc(C(=O)Nc3ccc4c(c3)OCO4)cc2)n1	-14%	-13%	-22%	/	1%
C=CCc1cc(OC)ccc1OCC(O)CN1CCN(c2ccc(OC)cc2)CC1 (centres undefined)	28µM*	45µM*	35µM*	-18%	-42%
CC(C)(C)c1nnc(NC(=O)C2CCN(C(=O)c3ccccc3)CC2)s1	/	-10%	/	/	23%
CCCCCCCCNCCS(=O)(=O)NCc1ccccc1OC	/	-12%	/	/	69%
O=C(/C=C/c1cccs1)N1CCN(c2ccc(O)cc2)CC1	7.9µM*	?	-37%	/	?
O=C(N/N=C/c1cccn1-c1cccc(C(=O)O)c1)Nc1ccccc1	-6%[59 µM]	?	79µM*	?	-24%
COc1cccc(OCc2nc(-c3ccc(Br)o3)no2)c1	?	20%	?	42%	10%
C#CCOCCOCCOCCNc1nc(N2CCN(C(=O)[C@H](CCCCN)n3cc(CN)nn3)CC2)nc(N2CCN(C(=O)[C@H](CCC(=O)O)n3cc([C@@H](N)[C@H](C)CC)nn3)CC2)n1	/	56µM*	/	-4%	4%
SMILES	G9a inh	JMJD2A Tudor	BAZ2B block	L3MBTL1 block	HP1b binding inh
CCN1CCN(C(=O)C(C)Nc2ccc(OC)cc2OC)CC1 (centres undefined)	45µM*	?	?	-8%	2%
CN(O)/C=C/C(=O)c1ccc(Br)cc1	20µM*	50µM*	-31%	16%	-22%
C/C(=N\NC(=O)c1c(C)nc2ccccn12)c1ccc(O)cc1O	28%	-32%	1.8µM*	/	34%
CCSc1nc2ccccc2n1S(=O)(=O)c1ccccc1	50µM*	-21%	5%	6%	34%
CCn1c(C(=O)Nc2ccc(C)cc2C)cc2sc(Cl)cc21	13%[59 µM]	4%	5%	/	59%
CCNC(=O)COc1ccc(/C=C2\COc3ccccc3C2=O)cc1OC	40µM*	-26%	-9%	/	4%
COc1ccc(N2CCN(S(=O)(=O)c3cc(C)ccc3OC)CC2)cc1	?	?	45µM*	-9%[11.4 µM]	?
COc1ccccc1NC(=O)CN1CCN(c2ccccc2OC)CC1	-32%	-20%	-17%	-11%	34%
CN(CC(=O)Nc1ccccc1C(F)(F)F)C(=O)c1cc(Cl)nc2ccccc12	12%[0.501 µM]	-17%	9%	6%	15%
CCc1ccc(/C=N/n2c(COc3ccccc3)n[nH]c2=S)cc1	20µM*	?	-26%	/	-6%
Nn1c(Cc2cccc3ccccc23)nnc1SC1CCOC1=O (centres undefined)	?	89µM*	-37%	/	37%
COc1ccc(C2Nc3ccccc3C(=O)N2Cc2cccnc2)cc1COc1ccc(NC(C)=O)cc1 (centres undefined)	/	56µM*	/	/	/
CCOC(=O)C1(CCOc2ccccc2)CCN(Cc2ccc(O)c(OCC)c2)CC1	79µM*	?	0%	-2%	13%
Cc1cc(NC(=O)c2cc(Cl)ccc2Cl)ccc1-c1cc2ccccc2oc1=O	-36%[59 µM]	-16%	0%	/	37%
NS(=O)(=O)c1ccc(N=Nc2c(=O)[nH]n3c(=O)c4c([nH]c23)CCCC4)cc1	/	-36%	28µM*	-1%	-31%
CCCCC1(C)OC(=O)C(=Cc2ccc(N(C)C)cc2)C(=O)O1 (centres undefined)	3%[12.7 µM]	-29%	?	-3%	-1%
Cc1ccc(C2c3c(oc4cc(C)c(C)cc4c3=O)C(=O)N2CCCN2CCOCC2)cc1 (centres undefined)	40µM*	-29%	-1%	-1%	24%
CCOC(=O)c1c(-c2ccc(C)o2)csc1NC(=O)COC(=O)c1ccc(NC(N)=O)cc1	3.5µM*	?	79µM*	/	-1%
Cc1cccc(NC(c2cccc(Cl)c2)c2ccc3cccnc3c2O)n1 (centres undefined)	-41%[59 µM]	16µM*	10µM*	/	31%
O=C(/C=C/c1ccccc1Cl)Nc1ccncc1	50µM*	-26%	-36%	-3%	25%
CCNc1ccc(S(=O)(=O)N(C)C)cc1[N+](=O)[O-]	/	32µM*	?	3%	-6%
COc1ccc(N(CC(=O)Nc2cc(C)ccc2C)S(=O)(=O)c2ccc(OC)c(OC)c2)cc1	17%[59 µM]	-15%	4%	/	13%
N#CC1=C(N)Nc2nc3ccccc3n2C1c1ccc(Cl)cc1 (centres undefined)	0.63µM*	-15%	0%	0%	23%
CCC(CC)N1CCN(C(=O)c2cc(OC)c(OC)c(OC)c2)CC1	/	50µM*	?	-3%	?
CCN(CC)C(=O)C1=C(C)Nc2nc3ccccc3n2C1c1ccc(Cl)cc1 (centres undefined)	6%[59 µM]	1%	0%	/	42%
O=C(CNCC1CCCO1)Nc1ccccc1N1CCCCCC1 (centres undefined)	45µM*	?	?	-3%	-14%
CO[C@@]1(NC(=O)Cc2cccs2)C(=O)N2C(C(=O)O)=C(COC(N)=O)CSC21 (some centres undefined)	-29%[2.33 µM]	/	/	/	/
c1cncc(-c2nc(NCC3CCCO3)c3ccccc3n2)c1 (centres undefined)	-6%	2%	9%	/	29%
COc1ccc(N2CCN(C(=O)COC(=O)Cc3c(F)cccc3Cl)CC2)cc1	50µM*	?	?	-3%	-13%
